{"source": "the supplement of paper PMC8728848", "binders": {"B1": {"name": "PX9961T-pdi-555-33-555 (Parabacteroides distasonis) (protein)", "chain": "FDEETAFQSPTLVYVNTVASLYNNMFKIMGNDRHVYDLNTFSSDEAMLPCRIGDWEDGGLWQNIFLHRWGTMNDLTKNSWDFLYEQIGKCNQSVDKLQAFAEEQPDVEYFKVYLEEVRAVRAFFYYELLDLFARVPLVTSSTTPMSEVKQSERSVVFNFVRSELEEALPYLSDNRSNQKGEYYGRITKPVAYMILAKLALNAEVYADDNWTDGNRPAGKNIKFTVDGKEMNAWEATIAYVDKLEALGYKLQGNFSENFAVANETSVENIFTVPMDPVAYPDAKDYNLVRTRHYDHATAYGQSGWNGSCATVKAMNVFKFGTADEDPRCKLTYFTGEVTGPDGKTIYTEWDGQKVPLKYEPNAPKVYMDASDGLLVKTAGARMAKYEFDQNAQDGGNLHGNDCVIFRFADALLMKAEAKIRLGQNGDDEVNQVRNRVGAKPLQNVTLDTLLDERMLELAWEGVRRQDLIRFGKFTEATVDRYVGVKHFASSLDYQEDKTGYTTVFSIYADILSLNPNLTQNPGY"}}, "assay_in_all_cases": "glycan array binding signal (z-score within array); higher = stronger binding", "conditions_in_all_cases": "glycan notation: IUPAC condensed, linker removed", "key": {"[1]": {"biological_target": "GlcNAc(b1-3)Gal(b1-4)GlcNAc(b1-3)Gal(b1-4)GlcNAc(b1-3)Gal(b1-4)GlcNAc(b1-3)Gal(b1-4)GlcNAc(b1-2)Man(a1-3)[GlcNAc(b1-3)Gal(b1-4)GlcNAc(b1-3)Gal(b1-4)GlcNAc(b1-3)Gal(b1-4)GlcNAc(b1-3)Gal(b1-4)GlcNAc(b1-2)Man(a1-6)]Man(b1-4)GlcNAc(b1-4)[Fuc(a1-6)]GlcNAc", "in_short": "(§1)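 Negative Z-scores can be read as non-binding. The Z-score is calculated within each array and then averaged across arrays of one protein sequence at different concentrations or buffers and across linkers. Arrays, 3228 in all, were curated from the Consortium for Functional Glycomics database and kept only where the protein sequence was available.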"}, "[2]": {"biological_target": "GlcNAc(b1-3)Gal(b1-4)GlcNAc(b1-3)Gal(b1-4)GlcNAc(b1-3)Gal(b1-4)GlcNAc(b1-3)Gal(b1-4)GlcNAc(b1-2)[GlcNAc(b1-3)Gal(b1-4)GlcNAc(b1-3)Gal(b1-4)GlcNAc(b1-3)Gal(b1-4)GlcNAc(b1-3)Gal(b1-4)GlcNAc(b1-6)]Man(a1-6)[GlcNAc(b1-3)Gal(b1-4)GlcNAc(b1-3)Gal(b1-4)GlcNAc(b1-3)Gal(b1-4)GlcNAc(b1-3)Gal(b1-4)GlcNAc(b1-2)Man(a1-3)]Man(b1-4)GlcNAc(b1-4)[Fuc(a1-6)]GlcNAc", "in_short": "as §1"}, "Kdn(a2-3)Gal(b1-4)GlcNAc": {"biological_target": "Kdn(a2-3)Gal(b1-4)GlcNAc", "in_short": "as §1"}, "Neu5Ac(a2-3)Gal": {"biological_target": "Neu5Ac(a2-3)Gal", "in_short": "as §1"}, "[3]": {"biological_target": "Neu5Ac(a2-3)Gal(b1-3)GlcNAc(b1-2)Man", "in_short": "as §1"}, "[4]": {"biological_target": "Neu5Ac(a2-3)Gal(b1-3)[Fuc(a1-4)]GlcNAc(b1-3)Gal(b1-4)[Fuc(a1-3)]GlcNAc", "in_short": "as §1"}, "[5]": {"biological_target": "Neu5Ac(a2-3)Gal(b1-3)[Neu5Ac(a2-6)]GalNAc", "in_short": "as §1"}, "[6]": {"biological_target": "Neu5Ac(a2-3)Gal(b1-4)GlcNAc(b1-3)Gal(b1-4)GlcNAc(b1-3)Gal(b1-4)GlcNAc(b1-2)Man(a1-3)[Neu5Ac(a2-3)Gal(b1-4)GlcNAc(b1-3)Gal(b1-4)GlcNAc(b1-3)Gal(b1-4)GlcNAc(b1-2)Man(a1-6)]GalNAc", "in_short": "as §1"}, "[7]": {"biological_target": "Neu5Ac(a2-3)Gal(b1-4)GlcNAc(b1-3)Gal(b1-4)[Fuc(a1-3)]GlcNAc", "in_short": "as §1"}, "[8]": {"biological_target": "Neu5Ac(a2-3)Gal(b1-4)GlcNAc(b1-6)[Neu5Ac(a2-3)Gal(b1-3)]GalNAc", "in_short": "as §1"}, "[9]": {"biological_target": "Neu5Ac(a2-3)Gal(b1-4)[Fuc(a1-3)]GlcNAc(b1-3)GalNAc", "in_short": "as §1"}, "[10]": {"biological_target": "Neu5Ac(a2-3)Gal(b1-4)[Fuc(a1-3)]GlcNAc(b1-6)[Gal(b1-3)]GalNAc", "in_short": "as §1"}, "[11]": {"biological_target": "Neu5Ac(a2-3)[GalNAc(b1-4)]Gal(b1-4)Glc", "in_short": "as §1"}, "[12]": {"biological_target": "Neu5Ac(a2-6)Gal(b1-4)GlcNAc(b1-2)Man(a1-3)[Neu5Ac(a2-6)Gal(b1-4)GlcNAc(b1-2)Man(a1-6)]Man(b1-4)GlcNAc(b1-4)[Fuc(a1-6)]GlcNAc", "in_short": "as §1"}, "[13]": {"biological_target": "Neu5Ac(a2-6)Gal(b1-4)GlcNAc(b1-3)Gal(b1-4)GlcNAc(b1-3)Gal(b1-4)GlcNAc(b1-2)Man(a1-3)[Neu5Ac(a2-6)Gal(b1-4)GlcNAc(b1-3)Gal(b1-4)GlcNAc(b1-3)Gal(b1-4)GlcNAc(b1-2)Man(a1-6)]GalNAc", "in_short": "as §1"}, "[14]": {"biological_target": "Neu5Ac(a2-6)Gal(b1-4)GlcNAc(b1-3)Gal(b1-4)GlcNAc(b1-3)[Neu5Ac(a2-6)Gal(b1-4)GlcNAc(b1-3)Gal(b1-4)GlcNAc(b1-6)]GalNAc", "in_short": "as §1"}, "[15]": {"biological_target": "Neu5Ac(a2-8)Neu5Gc(a2-3)Gal(b1-4)GlcNAc", "in_short": "as §1"}, "[16]": {"biological_target": "Neu5Gc(a2-3)Gal(b1-4)[Fuc(a1-3)]GlcNAc", "in_short": "as §1"}}, "note": "This excerpt belongs to a sample that is enriched for the strongest signals."}
{"binder": "B1", "values": [{"measurement": "glycan array binding signal (z-score)", "setting": "[1]", "value": 0.229}, {"measurement": "glycan array binding signal (z-score)", "setting": "[2]", "value": -0.523}, {"measurement": "glycan array binding signal (z-score)", "setting": "Kdn(a2-3)Gal(b1-4)GlcNAc", "value": -0.683}, {"measurement": "glycan array binding signal (z-score)", "setting": "Neu5Ac(a2-3)Gal", "value": -0.213}, {"measurement": "glycan array binding signal (z-score)", "setting": "[3]", "value": -0.451}, {"measurement": "glycan array binding signal (z-score)", "setting": "[4]", "value": -0.031}, {"measurement": "glycan array binding signal (z-score)", "setting": "[5]", "value": -0.194}, {"measurement": "glycan array binding signal (z-score)", "setting": "[6]", "value": 1.63}, {"measurement": "glycan array binding signal (z-score)", "setting": "[7]", "value": -0.528}, {"measurement": "glycan array binding signal (z-score)", "setting": "[8]", "value": 1.08}, {"measurement": "glycan array binding signal (z-score)", "setting": "[9]", "value": 1.68}, {"measurement": "glycan array binding signal (z-score)", "setting": "[10]", "value": -0.177}, {"measurement": "glycan array binding signal (z-score)", "setting": "[11]", "value": 1.56}, {"measurement": "glycan array binding signal (z-score)", "setting": "[12]", "value": -0.612}, {"measurement": "glycan array binding signal (z-score)", "setting": "[13]", "value": 0.737}, {"measurement": "glycan array binding signal (z-score)", "setting": "[14]", "value": 1.82}, {"measurement": "glycan array binding signal (z-score)", "setting": "[15]", "value": 20.7}, {"measurement": "glycan array binding signal (z-score)", "setting": "[16]", "value": 0.358}]}
